Not all results are given here.
aSyn 5UTR act = Activators working through SNCA 5'UTR binding (MLPCN). activity score, % (tested at 7.5 µM), hits read low. alpha-synuclein 5'UTR reporter, activators screen. 7.1% of 300,000 active. AID 1814; in the data active = activity score below about -60%
Hits are given with their value; 0 = inactive.

SMILES	aSyn 5UTR act
O=C(N=C1SCC(=O)N1c1ccccc1Cl)c1ccccc1	-210
Nc1ccc(C(=O)OCc2nc3c(ccc4ccccc43)[nH]2)cc1	-116
COc1ccc(C(=O)Cn2cnc3ccccc3c2=O)c(OC)c1	-96.3
Cc1ccccc1C(=O)NC(=S)NCCc1ccccc1	-66
O=c1c2ccccc2nc2ccc(NCc3cccs3)nn12	-163.9
COc1ccc(C(=O)Nc2ccc3[nH]ccc3c2)cc1	0
COc1ccc(-c2cc(C(=O)NCc3cccs3)no2)cc1	-170
Cc1ccc2[nH]c3c(NCc4ccccc4)ncnc3c2c1	-94.8
Cc1cc2cc(NC(=O)c3ccco3)ccc2[nH]1	-141
CCc1ccc2nc(N(CCN(C)C)C(=O)c3ccc4ncsc4c3)sc2c1	-113.7
O=C(NC(=S)Nc1cccc2cccnc12)c1cccs1	-63
COc1cccc(C(=O)NCC(=O)N2CCC(C)CC2)c1	-115
CCn1c(-c2cc(-c3ccc(OC(C)C)cc3)nc3ccccc23)n[nH]c1=S	-104.0
CCn1c(COc2ccc(OC)cc2)nc2ccccc21	-94
Fc1ccccc1/C=N/Nc1ncnc2ccccc12	-241.1
Nc1cc(-c2ccc(Cl)cc2)nn1-c1ccccc1	-138.2
Cc1cccc(C(=O)Nc2ccc(C(=O)/C=C/c3cccnc3)cc2)c1	-98
CCOC(=O)C1CCN(C(=O)CN2C(=O)COc3ccc(C(C)(C)C)cc32)CC1	-111
CCOC(=O)c1ccc(NC(=S)Nc2ccccc2)cc1	-147
O=C(O)c1ccccc1CSc1nc2ccccc2o1	-114
O=C(OCCC1Oc2cccnc2NC1=O)c1ccc([N+](=O)[O-])cc1 (stereo not drawn)	0
CCc1nc2ccc(C(=O)O)cc2nc1CC	-62.9
CCCCOc1cccc(C(=O)Nc2ccc(NC(=O)c3cccs3)cc2)c1	0
COc1nc(C)ccc1-c1noc(-c2ccncc2)n1	-125
COc1ccc(NS(=O)(=O)c2cc(C)ccc2NC(=O)c2cc(C)oc2C)cc1	0
SMILES	aSyn 5UTR act
COCc1nc2oc3ccccc3c(=O)c2cc1C(=O)OC	-89
CC(NC(=O)CCc1nnc(Cc2cccc(C(F)(F)F)c2)o1)C1CC1 (stereo not drawn)	-77
Oc1csc(Cc2nc(-c3ccc4ccccc4c3)cs2)n1	-235.6
COc1ccc(-n2c(C)cc(C(=O)NC3CCCCC3)c2C)cc1	-156
Oc1c(N=NC(=S)Nc2ccccc2F)c2ccccc2n1Cc1ccccc1Cl	0
Cc1ccccc1N=C1NN=C(c2ccccc2F)CS1	-171
O=C1NC(=Nc2ccccc2)S/C1=C\c1cccn1-c1ccccc1	-388
Cc1ccc(NC(=O)c2cc3ccccc3o2)cc1Cl	-269.8
CC(C)(C)c1cc(NC(=O)C2CCCO2)no1 (stereo not drawn)	-104
Oc1c(C=Nc2ccccc2)sc2ccccc12	-65
COc1ccc(-c2nnc(NC(=O)c3ccc(S(=O)(=O)N4CCc5ccccc5C4)cc3)o2)cc1	0
Cc1ccc(/C(=N/Nc2ncnc3ccccc23)C(=O)O)cc1	-69
O=C(NNC(=O)c1ccccc1Br)c1cccc(Cl)c1	-92
CCN1C(=S)SC(=O)C1=C1C=C(C)N(CCO)C(C)=C1	-165
COc1ccc(OCc2cc(C(=O)N(C)Cc3cnccn3)no2)c(Cl)c1	-71.1
C=CCOc1ccc(/C=N/Nc2ccccn2)cc1OC	-246
CC(C)(C)NC(=O)CSc1ncnc2c1cnn2-c1ccccc1	-73
C/C(=N\NC(=O)c1c(Cl)c(C)nn1C)c1cccc(NC(=O)COc2ccc(Cl)cc2)c1	-100
O=C(Nc1ccc(NC(=O)C2CC2)cc1)c1ccco1	-92
S=c1nc(-c2ccccc2)[nH]n1-c1ccccc1	-143
CC(C)/C=C1\CC/C(=C\c2cccnc2)C1=O	-62
COc1ccccc1-c1ccc(NC2CCCC2)nn1	-120.4
O=C(Cc1cccs1)NCc1ccc2c(c1)OCO2	-65
C/C(=N/NC(=O)OC(C)(C)C)c1ccco1	-86
O=C(Nc1ccccc1)Nc1cccn(Cc2c(F)cccc2Cl)c1=O	-103.1
SMILES	aSyn 5UTR act
CC(C)(C)Cc1nnc(NC(=O)c2ccc3c(c2)OCO3)s1	-112.0
Cc1cccc(NC(=O)CSc2nc(C)c(CC(=O)c3ccc(Br)cc3)c(C)c2C#N)c1C	0
O=C1c2ccccc2C(=O)C1c1ccccn1	-105.4
COc1ccc(NC(=O)CCn2cc(C)c3ccccc32)cc1	-76
O=C(c1ccc2oc(CCCc3ccccc3)nc2c1)N1CCCC(CCCO)C1 (stereo not drawn)	-65
c1ccc(SCCN2CCc3ccccc3C2)cc1	-97
Cc1snc2sc(C(=O)c3ccc(F)cc3)c(N)c12	-96
Cc1cc(C(=O)CSc2nc3ccccc3o2)c(C)n1C1CC1	-164.5
C/C(=N/OCC(=O)Nc1ccccc1)c1cccs1	-131
O=C(Nc1ccc2c(c1)OCO2)c1cccs1	-176
CC(C)C(=O)Nc1nc(-c2ccc3c(c2)CCN3C(=O)C2CC2)cs1	-101
O=C1NC(=S)N/C1=C/c1cccc2ccccc12	-129
O=C(/C=C/N1CCOCC1)c1coc2ccccc12	-104
Cc1cccc(Nc2nc(-c3ccc(O)c(O)c3)cs2)n1	-224
COC(=O)c1c(-c2ccncc2)csc1NC(=O)c1ccoc1C	-120
C/C(=N/NC(=O)c1ccccc1)C1=C(O)CC(C)(C)CC1=O	-94.9
O=C(Nc1ccccc1Cl)c1ccc([N+](=O)[O-])o1	-139
COc1cccc(COc2ccc3ccc(=O)oc3c2)c1	-139
N#CC1=C(N)N2C(=C(C#N)C1c1cccc(Br)c1)Nc1ccccc12 (stereo not drawn)	0
Cc1cccc(OCC(=O)O/N=C(\N)c2ccccn2)c1C	-172
CC(C)(C)C1(C)OC(=O)C(=Cc2ccc(OCC(=O)Nc3ccccc3)cc2)C(=O)O1 (stereo not drawn)	-84.1
CC(C)N(Cc1cn[nH]c1-c1ccc(-c2ccccc2)cc1)Cc1nccn1C	-106
N#C/C(=C/c1cccs1)c1ccccn1	-116.5
O=C(Nc1ccc(F)cc1F)N1CCCCCC1	-86
CC(C)c1nc2sc3ccccc3c(=O)c2c(=O)n1Cc1ccccc1	0
SMILES	aSyn 5UTR act
Cc1ccc(NC(=O)C(=O)NCC2CCCO2)cc1C (stereo not drawn)	-96
CC(=O)Nc1cccc(C(=O)/C=C/c2ccc[nH]2)c1	-90
Cc1ccc(C(=O)NNc2c3ccccc3nc3ccccc23)cc1	-87
CCOC(=O)CC(=O)CSc1ncnc2c1cnn2-c1ccccc1	-105
Brc1ccccc1-c1nnc(SCc2nc3ccccc3s2)o1	-243.6
O=C(Nc1cccc2cccnc12)c1ccc(Cl)cc1	-76
O=C(Nc1cccc(Cl)c1Cl)c1ccc(-c2ccccc2)cc1	-159
COc1cc2sc3ccc(C#CC4(O)CCCCC4)cc3c(=O)c2cc1OC	-137
Cc1c(C(=O)NCC2CCCO2)oc2ccc(Br)cc12 (stereo not drawn)	-82
O=C(Nc1ccn(Cc2ccccc2)n1)c1ccc2c(c1)OCO2	-171
CC(C)(C)n1ncc2c(=O)n(CC(=O)NCc3ccco3)cnc21	-92.9
Cc1nnc(NC(=O)C2COc3ccccc3O2)s1 (stereo not drawn)	-118.3
CCn1c(SCC(=O)Nc2ccc(-c3nc4ccc(C)cc4s3)cc2)nnc1-c1ccccc1	-175
O=C(Nc1ccccc1)c1cc2ccccc2o1	-112
COc1ccc(-c2coc3cc(OC)cc(O)c3c2=O)cc1	-130
Cc1onc(-c2ccccc2)c1C(=O)OCCOc1cccc(Cl)c1	-70

Source: PubChem
